Rows were chosen to be rich in hits. Some 17% of all compounds tested hit in one or more screens of this group.
TDP1 cell CPT: qHTS for Inhibitors of human tyrosyl-DNA phosphodiesterase 1 (TDP1): qHTS in cells in presence of CPT; Potency, µM (top dose mostly 46.2 µM), actives largely listed as inhibitors; chicken DT40 Tdp1-/-;hTDP1 cells + 20 nM CPT, ATP luminescence, 48 h; AID 686979, 2013; actives 12% (n = 420,000); further: nearly all actives have a fitted effect of over 55% in size
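Chicken DT40 Tdp1-/- cells complemented with human TDP1, 400 cells/well, exposed to compounds plus 20 nM camptothecin for at least 48 h at 37 C; viability read as ATP content by CellTiter-Glo luminescence.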
TDP1 inh: qHTS Assay for Inhibitors of Tyrosyl-DNA Phosphodiesterase (TDP1); recombinant TDP1, AlphaScreen DNA substrate cleavage; Potency, µM (series often up to 130 µM), actives largely listed as inhibitors; actives 0.28% (n = 350,000); AID 485290, 2010; further: nearly all actives have a fitted effect of over 40% in size
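Steps: enzyme plus compound, 15 min RT; add biotin/phosphotyrosine-FITC oligonucleotide (15 nM final), react 5 min; add donor/acceptor beads (10 ug/ml final), 10 min; read AlphaScreen. Tdp1 at 1 nM final.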
TDP1 cell noCPT: qHTS for Inhibitors of human tyrosyl-DNA phosphodiesterase 1 (TDP1): qHTS in cells in absence of CPT. DT40 Tdp1-/- hTDP1 cells, no CPT, ATP luminescence, 48 h. Potency, µM (highest dose often 46.2 µM), hits mostly inhibitors. actives 15% (n = 420,000). AID 686978, 2013; further: nearly all actives have a fitted effect of over 55% in size
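Luminescent ATP content (CellTiter-Glo) served as the growth readout. Knockout chicken DT40 cells expressing human TDP1 were exposed to compounds without camptothecin for a minimum 48 hr at 37 °C.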
ClpP mod: qHTS Assay for Activators of ClpP. Potency, µM (titrated, usually from 57.5 µM). purified B. subtilis ClpP, FRET peptide cleavage, 20 min. actives 1.9% (n = 340,000). AID 651965, 2013; active means well fitted falling curve with a large enough effect; inconclusive means small, poorly fitted or top-dose-only effect; inactive means no such curve, though single readings can be large or run the other way; further: the source files actives as falling curves though it sought activators and does not explain the sign; nearly all actives have a fitted effect of over 65% in size
Target sequence (P80244 whole entry, looked up): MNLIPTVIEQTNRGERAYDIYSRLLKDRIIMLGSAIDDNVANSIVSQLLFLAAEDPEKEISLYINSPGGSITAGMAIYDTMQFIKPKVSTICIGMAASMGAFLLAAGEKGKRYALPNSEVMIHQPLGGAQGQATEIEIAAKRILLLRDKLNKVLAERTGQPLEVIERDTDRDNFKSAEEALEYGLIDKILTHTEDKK
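ClpP 10 microg/mL final, pH 8 Tris/KCl buffer with BSA, glycerol, Tween-20; compound pinned in; FRET-FV substrate; RT 20 min; Ex320/Em430; ΔFRET vs ADEP 5.8 microM, DMSO, no enzyme.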
Each line names hits and unclear results; the compound was inactive in the other large screens. Unless noted, the call rests on the fitted dose curve; in most records, active means well fitted curve in the direction sought with a large enough effect; inconclusive means small, poorly fitted or top-dose-only effect, or another doubt; inactive means no such curve, though single readings can be large; an effect the other way counts as inactive or inconclusive.

Cc1cccc(-c2nc(SCC(=O)Nc3ccc4c(c3)OCCO4)c(-c3ccccc3)[nH]2)c1	TDP1 cell CPT inconclusive, TDP1 cell noCPT 20.6µM
COc1cccc(N2CC(O)Cn3c2nc2c3c(=O)n(CCCc3ccccc3)c(=O)n2C)c1 (stereo not drawn)	TDP1 cell CPT 11.6µM, TDP1 cell noCPT 16.4µM
CCO[C@H]1OC(C(=O)NCc2nc3ccccc3[nH]2)=C[C@@H](C2CC2)[C@@H]1CCCO	TDP1 cell CPT 0.82µM, TDP1 cell noCPT 0.58µM
COc1ccc2oc(C(=O)N(C)Cc3ccc(OC(F)F)cc3)c(C)c2c1	none
Cc1noc(C)c1CSc1nnc2n(-c3ccccc3)c(=O)c3ccccc3n12	TDP1 cell CPT inconclusive (no result: TDP1 inh, ClpP mod)
O=C(Nc1ccc(Cl)c(Cl)c1)Nc1nnc(CSc2ccccc2)s1	TDP1 cell CPT 2.59µM, TDP1 cell noCPT 5.17µM
Cc1nc(N2CCN(C(=O)c3ccco3)CC2)c2c3c(sc2n1)CCCC3	TDP1 cell CPT inconclusive, TDP1 cell noCPT 15µM
O=C(Nc1ccc(Cl)cc1)N1N=CCC1c1ccccc1 (stereo not drawn)	none (no result: TDP1 inh, ClpP mod)
CCC(C)c1ccccc1N1CC(C(=O)Nc2cc(S(=O)(=O)N3CCOCC3)ccc2OC)CC1=O (stereo not drawn)	none (no result: TDP1 inh)
O=C(C=Cc1ccccn1)c1ccccc1O	TDP1 cell CPT 2.91µM, TDP1 cell noCPT 3.66µM (no result: TDP1 inh, ClpP mod)
COc1cc(/C=C/C(=O)Nc2ccncc2)cc(OC)c1OC	TDP1 cell CPT 21µM, TDP1 cell noCPT inconclusive, ClpP mod inconclusive
O=C(Nc1ccc2c(c1)OCCO2)C(c1ccc(C(F)(F)F)cc1)n1c(=O)c(-c2cc3ccccc3[nH]2)nc2ccccc21 (stereo not drawn)	TDP1 cell CPT inconclusive, TDP1 cell noCPT inconclusive (no result: TDP1 inh)
CN(C)Cc1c(C(=O)N/N=C/c2ccc(OCc3c(F)cccc3Cl)cc2)nnn1-c1nonc1N	TDP1 cell CPT inconclusive, TDP1 cell noCPT 13µM (no result: ClpP mod)
CCCCC[C@H](O)/C=C/C=C\CCCCCCCCCC(=O)O	none (no result: TDP1 cell CPT, TDP1 cell noCPT, ClpP mod)
OC(c1cccc(Cl)c1)c1ncc(-c2cccc(C(F)(F)F)c2)[nH]1 (stereo not drawn)	TDP1 cell CPT inconclusive, TDP1 cell noCPT 23.1µM (no result: TDP1 inh)
COc1cccc(/C=C/c2nccc3ccccc23)c1OC	TDP1 cell CPT inconclusive, TDP1 cell noCPT 16µM (no result: TDP1 inh)
CN1CCN(Cc2nc3ccccc3c(=O)n2Cc2nc(-c3ccc4ccccc4c3)cs2)CC1	TDP1 cell CPT 4.6µM, TDP1 cell noCPT 2.3µM
Cc1ccc(S(=O)(=O)NC(CC(C)C)C(=O)N2CCN(C/C=C/c3ccccc3)CC2)cc1 (stereo not drawn)	TDP1 cell CPT 16.4µM, TDP1 cell noCPT 16.4µM
CSc1nc(C)nc(N/C=C(\C#N)S(=O)(=O)c2ccccc2Cl)n1	none
CCCCOC(=O)c1ccc(NC(=O)c2cnc3ccc(C)cn3c2=O)cc1	none
CC(C)c1nc2sc3c(SCC(=O)NCc4ccco4)ncnc3c2c2c1CCC2	TDP1 cell CPT inconclusive, TDP1 cell noCPT 16µM, ClpP mod 25µM
Cc1ccccc1N1CCN(c2ccccc2NC(=O)/C=C\C(=O)O)CC1	TDP1 cell CPT 16µM, TDP1 cell noCPT inconclusive (no result: TDP1 inh)
Cc1c(S(=O)(=O)Nc2ccc(Oc3ccccc3)cc2)c(=O)n(C)c(=O)n1C	none
CCc1sc(C(=O)Nc2cc(Cl)ccc2N2CCCCC2)cc1C	TDP1 cell CPT inconclusive, TDP1 cell noCPT inconclusive, ClpP mod 22µM
CCOC(=O)C1=C(N)n2c(s/c(=C\c3ccco3)c2=O)=C(C(=O)OC(C)C)C1c1ccco1 (stereo not drawn)	TDP1 cell CPT inconclusive, TDP1 cell noCPT 21µM
Cc1ccc(S(=O)(=O)NC(CC(C)C)C(=O)N2CCOCCOCCOCC2)cc1 (stereo not drawn)	none (no result: TDP1 inh)
Cc1ccc2ncc3c(-c4ccc(F)cc4)nn(CC(=O)Nc4ccccc4C)c3c2c1	none
COc1ccccc1-c1cc2nc(C)c(CCC(=O)NCCc3ccc(SC)cc3)c(C)n2n1	TDP1 cell CPT inconclusive, TDP1 cell noCPT 20.6µM
C=CCOC(=O)C1=C[C@@H](c2coc3ccccc3c2=O)[C@H](CCCO)[C@@H](OCC)O1	TDP1 cell CPT inconclusive, TDP1 cell noCPT inconclusive
CN(C)c1ccc(C2C=C(c3ccc(Cl)cc3OC(F)F)Nc3ncnn32)cc1 (stereo not drawn)	TDP1 cell CPT 9.2µM, TDP1 cell noCPT 18µM
CCCCN(CCCC)CCNC(=O)Cn1nc(CC)n2c(cc3sccc32)c1=O	TDP1 cell CPT inconclusive, TDP1 cell noCPT inconclusive
Cc1cc(Oc2ccccc2)nc(C#N)n1	none (no result: TDP1 inh)
Cc1nn(C(C)(C)C)c(OC(=O)c2cccc(F)c2)c1Sc1ccccc1	TDP1 cell CPT inconclusive, TDP1 cell noCPT inconclusive
COc1ccc(OCC(=O)Nc2ccc3c(c2)nc(CCN2CCCCC2)n3C)cc1	none
Cc1cc2n(n1)CCC(=O)N2Cc1ccc(C(=O)Nc2cccc(C(F)(F)F)c2)cc1	TDP1 cell CPT 15µM, TDP1 cell noCPT 15µM, ClpP mod inconclusive
O=C(Nc1ccc(Oc2ccccc2)cc1)c1csc([C@H]2C[C@H](O)[C@@H](CO)O2)n1	TDP1 cell CPT 16µM, TDP1 cell noCPT 10µM (no result: TDP1 inh)

Bioassay records: PubChem, National Center for Advancing Translational Sciences (NCATS)
